In PubChem BioAssay (NCATS):
Inconclusive results are not listed. Activity calls are given as the source filed them. Calls come from the whole dose curve; as a rule, active = well fitted curve in the direction sought with a large enough effect; inconclusive = small, poorly fitted or top-dose-only effect, or another doubt; inactive = no such curve, though single readings can be large; an effect the other way counts as inactive or inconclusive.

How the values were obtained:
[1] = biological target: Cellular tumor antigen p53 (Homo sapiens) (UniProt P04637); experiment: Primary qHTS for small molecule compounds that upregulate eGFP-tagged delta133p53alpha (in N-terminal) cells. (AID 2060322); details: NCI-H358 eGFP-delta133p53alpha fluorescence, 24 h; activation: hits give high values;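 note: cells pre-induced with doxycycline then dosed without doxycycline; 0% = DMSO vehicle and 100% = reference activator; nearly all actives have a fitted effect of over 75% in size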
Procedure, shortened: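 NCI-H358 cells pre-induced 24 h with 10 ng/ml doxycycline for eGFP-delta133p53alpha, plated dox-free and exposed 24 h at 37C to titrated compounds. Fixed, Hoechst-stained; gated GFP peak intensity by laser scanning cytometry, normalized to DMSO (0%) and 57.5 uM 5-azacytidine (100%).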

[2] = biological target: Aldehyde dehydrogenase, mitochondrial (Homo sapiens) (UniProt P05091); experiment: qHTS for Inhibitors of the Aldehyde Dehydrogenase Family (ALDH2) Primary screen (AID 2061308); details: ALDH2 enzyme inhibition qHTS, 1536-well; series mostly up to 56 µM;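 note: plate controls were vehicle for no effect and reference inhibitor for full effect; nearly all actives have a fitted effect of over 55% in size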
[3] = biological target: Retinaldehyde dehydrogenase 3 (Homo sapiens) (UniProt P47895); experiment: qHTS for Inhibitors of the Aldehyde Dehydrogenase Family (ALDH1A3) Primary screen (AID 2061315); details: ALDH inhibition qHTS; series mostly up to 56 µM;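 note: plate controls were DMSO vehicle for no effect and reference inhibitor for full effect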

Sequence of Cellular tumor antigen p53 (Homo sapiens) (P04637 whole entry, looked up): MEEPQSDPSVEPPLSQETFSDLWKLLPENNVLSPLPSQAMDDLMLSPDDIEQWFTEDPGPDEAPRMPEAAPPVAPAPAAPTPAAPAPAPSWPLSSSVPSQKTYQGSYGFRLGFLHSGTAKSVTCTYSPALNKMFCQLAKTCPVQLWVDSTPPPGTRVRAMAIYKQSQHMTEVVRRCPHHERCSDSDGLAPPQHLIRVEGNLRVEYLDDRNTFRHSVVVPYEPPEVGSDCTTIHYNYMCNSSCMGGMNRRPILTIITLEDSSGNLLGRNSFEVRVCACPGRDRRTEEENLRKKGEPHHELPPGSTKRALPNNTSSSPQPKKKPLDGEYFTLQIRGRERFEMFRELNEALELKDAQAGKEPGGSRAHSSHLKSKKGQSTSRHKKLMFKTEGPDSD

COc1c(CCC(=O)O)cccc1O[C@@H]1O[C@H](CO)[C@@H](O)[C@H](O)[C@H]1O
inactive: activation [1] -4.58% | Potency [2] | Potency [3]

C=C1CC23CCC4[C@@](C)(CCC[C@@]4(C)C(=O)O)C2CCC1C3 (some centres undefined)
inactive: activation [1] 6.25% | Potency [2] | Potency [3]

COc1cc(/C=C/C(=O)OC2[C@H](O)CC(O)(C(=O)O)C[C@H]2O)ccc1O (some centres undefined)
inactive: activation [1] 7.63% | Potency [2] | Potency [3]

C=CC(C)(O)CC/C=C(\C)C(=O)O[C@@H]1[C@@H](O)[C@H](OC(C)(C=C)CC/C=C(\C)C(=O)O[C@@H]2O[C@H](CO)[C@@H](O)[C@H](O)[C@H]2O)O[C@H](CO)[C@H]1OC(=O)/C(C)=C/CCC(C)(O)C=C (some centres undefined)
inactive: activation [1] -19.8% | Potency [2] | Potency [3]

CC(=O)N1CCN(Cc2ccc([C@H](C)Nc3nccc(N4C(=O)OC[C@@H]4C(C)C)n3)cc2)CC1
inactive: activation [1] -16.1% | Potency [2] | Potency [3]

C[C@@H]1C(=O)O[C@H]2C[C@]34[C@H]5C[C@@H](C(C)(C)C)[C@]36[C@@H](OC(=O)[C@H]6O)O[C@]4(C(=O)O5)[C@]21O
inactive: activation [1] -22.1% | Potency [2] | Potency [3]

C=C1C(O)C[C@@H]2C(C(=O)O)=CO[C@@H](O[C@@H]3O[C@H](CO)[C@@H](O)[C@H](O)[C@H]3OC(=O)c3ccc(O)cc3)[C@H]12 (some centres undefined)
inactive: activation [1] 9.82% | Potency [2] | Potency [3]

C/C(=C\CO)CC/C=C(\C)C(=O)O[C@@H]1O[C@H](CO)[C@@H](O)[C@H](O)[C@H]1O
inactive: activation [1] -19.6% | Potency [2] | Potency [3]
